Test results taken from PubChem BioAssay (Tox21).
Results filed as inconclusive are left out. Values without a mark were called inactive. Calls of active or inactive are those of the source. Calls follow the shape of the full dose curve.
% is scaled to controls: 0 for no effect and ±100 for the full control effect.

Assay: qHTS assay to identify small molecule agonists of the endoplasmic reticulum stress response signaling pathway - cell viability counter screen (AID 1159517); also: nearly all actives have a fitted effect of over 50% in size
Details: ESRE-bla HeLa viability, CellTiter-Glo luminescence, 5 h; series mostly up to 61 µM
Text: U.S. Tox21 Program National Center for Advancing Translational Sciences [NCATS] NIH Chemical Genomics Center [NCGC] U.S. Environmental Protection Agency [EPA] National Institutes of Environmental Health Sciences [NIEHS] National Toxicology Program [NTP] U.S. Food and Drug Administration [FDA] Tox21 Assay Overview: Endoplasmic Reticulum (ER) plays an important role in cellular signaling, protein folding/maturation, stress response, lipid biosynthesis, calcium storage and release etc. Under stress conditions, proteins in ER misfold or unfold, and leading to the expression of ER stress responsive genes. ER stress has been associated with a variety of pathophysiological conditions such as cancer, inflammation, neurodegenerative diseases, diabetes, ischemic heart disease etc. To identify the compounds that induce ER stress response, an ER stress reporter cell line, CellSensor ESRE-bla HeLa (Life Technologies, Carlsbad, CA) containing a beta-lactamase reporter gene under control of the Endoplasmic reticulum Stress Response Element (ESRE) was used to screen Tox21 10K compound library. The cytotoxicity of the Tox21 compound library against the ESRE-bla HeLa cell line was tested in parallel by measuring cell viability using the CellTiter-Glo assay in the same wells.
Tox21 Assay Protocol Summary: ESRE-bla HeLa cells were dispensed at 1,500 cells/6 uL of assay medium per well into black wall/clear-bottom 1536-well plates using a Multidrop Combi (ThermoFisher Scientific, Waltham, MA) dispenser. After the assay plates were incubated at 37 C and 5% CO2 for an overnight, 23 nL of compounds dissolved in DMSO, positive controls or DMSO only was transferred to the assay plate by a Pintool station (Kalypsys, San Diego, CA). The assay plates were incubated at 37 C and 5% CO2 for 5 hr. One uL of LiveBLAzer B/G FRET substrate (Life Technologies) was added using a FRD (Flying Reagent Dispenser, Aurora Discovery, San Diego, CA) and the plates were incubated at room temperature for 2 hr. Fluorescence intensity (405 nm excitation, 460 nm and 530 nm emissions) was measured using an Envision plate reader (PerkinElmer, Shelton, CT). For cytotoxicity, 4 ul/well of CellTiter-Glo reagent was added into the assay plates using an FRD. After 30 min incubation at room temperature, the luminescence intensity was measured using a ViewLux plate reader (PerkinElmer).
CN(C)CCCN(C)C showed an activity change, negative = cytotoxicity of 19.8% [at 6.95 µM].
For CC(C)C(=O)Nc1cccc(C2CN3CCSC3=N2)c1 (stereo not given), the outcome was “inactive”.
For Cc1ccc(O)c(C(=O)c2ccccc2)c1, the outcome was “inactive”.
With CCC(C)SSC(C)CC (stereo not given) the outcome was “inactive”.
In the case of CCCCCCCCCCCCCC(=O)OCC, the outcome is reported as “inactive”.
In the case of CC(O)C(CO)C(C)O (stereo not given), the outcome is reported as “inactive”.
With OCCC(F)(F)C(F)(F)C(F)(F)C(F)(F)C(F)(F)C(F)(F)F the outcome was “inactive”.
With CC(=O)c1c(C)cc(C(C)(C)C)cc1C the outcome was “inactive”.
In the case of CCCCNCC, the outcome is reported as “inactive”.
With CC(=O)OCC(=O)[C@@]1(O)CC[C@H]2[C@@H]3CCC4=CC(=O)C=C[C@]4(C)[C@H]3[C@@H](O)C[C@@]21C the outcome was “inactive”.
N=C(N)N1CCc2ccccc2C1 gave an activity change, negative = cytotoxicity of 3.62% [at 6.95 µM].
For COc1ccc2cc(CCC(C)=O)ccc2c1, the outcome was “inactive”.
In the case of Cc1ccc(S(=O)(=O)NC(=O)NN2CC3CCCC3C2)cc1 (stereo not given), the outcome is reported as “inactive”.
In the case of C/C=C/C(=O)CCCC, the outcome is reported as “inactive”.
In the case of O=c1[nH]c(=O)c2cn[nH]c2[nH]1, the outcome is reported as “inactive”.
For CC(C)(C)c1ccc(N)cc1, the outcome was “inactive”.
In the case of CN(C)c1ccncc1, the outcome is reported as “inactive”.
With CCCCOCCCC the outcome was “inactive”.
With O=c1c(O)c(O)c1=O the outcome was “inactive”.
For CC/C=C\CCOC(=O)c1ccccc1, the outcome was “inactive”.
With COC(=O)c1cc(Cl)c(NC(C)=O)cc1OC the outcome was “inactive”.
With Cc1ccc(NC(N)=O)cc1 the outcome was “inactive”.
In the case of CCCCCCCOC(C)=O, the outcome is reported as “inactive”.
In the case of CN(C)CCC[C@@]1(c2ccc(F)cc2)OCc2cc(C#N)ccc21, the outcome is reported as “inactive”.
For Cc1cc(C)c(N)c(Cl)c1, the outcome was “inactive”.
For CCCCCCCCCCCBr, the outcome was “inactive”.
For COC(=O)c1ccc(NC(C)=O)cc1OC, the outcome was “inactive”.
In the case of CC/C=C/CCCCCCCCCCOC(C)=O, the outcome is reported as “inactive”.
In the case of NNC(=O)CCCCC(=O)NN, the outcome is reported as “inactive”.
With CCCCCCCC(=O)N(C)C the outcome was “inactive”.
With CC(C)(C)NCC(O)COc1cccc2c1CCC(=O)N2 (stereo not given) the outcome was “inactive”.
With C=CCCCCCCCCOC(C)=O the outcome was “inactive”.
With CCCCN=C(N)N=C(N)N the outcome was “inactive”.
In the case of CC(C)(O)c1ccc(C(C)(C)O)cc1, the outcome is reported as “inactive”.
With CCN1CCN(C(=O)N[C@@H](C(=O)N[C@@H]2C(=O)N3[C@@H]2SC(C)(C)[C@H]3C(=O)O)c2ccccc2)C(=O)C1=O the outcome was “inactive”.
With CCCC(=O)CC the outcome was “inactive”.
In the case of Clc1ccc2c(c1)Nc1ccccc1S2, the outcome is reported as “inactive”.
For Nc1nc(Cl)cc(Cl)n1, the outcome was “inactive”.
In the case of BrCCOc1ccccc1, the outcome is reported as “inactive”.
In the case of C/C(Cl)=C/CCl, the outcome is reported as “inactive”.
